The campaign covered roughly 310,000 compounds. About 14,000 (4.5%) showed an effect of 50% or more. Effects have a minus sign here. The list comes from a sample in which strong results are over-represented; it also holds similar structures and randomly drawn compounds.
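Also: peak tail current of the secondary pulse compared with the same well before compound.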

This test deals with human ether-à-go-go-related gene (hERG) potassium channel (human, UniProt Q12809). Description: primary screen, population patch clamp on CHO cells stably expressing hERG; higher = less effect of the substance.
Chain of human ether-à-go-go-related gene (hERG) potassium channel (Q12809 whole entry, looked up): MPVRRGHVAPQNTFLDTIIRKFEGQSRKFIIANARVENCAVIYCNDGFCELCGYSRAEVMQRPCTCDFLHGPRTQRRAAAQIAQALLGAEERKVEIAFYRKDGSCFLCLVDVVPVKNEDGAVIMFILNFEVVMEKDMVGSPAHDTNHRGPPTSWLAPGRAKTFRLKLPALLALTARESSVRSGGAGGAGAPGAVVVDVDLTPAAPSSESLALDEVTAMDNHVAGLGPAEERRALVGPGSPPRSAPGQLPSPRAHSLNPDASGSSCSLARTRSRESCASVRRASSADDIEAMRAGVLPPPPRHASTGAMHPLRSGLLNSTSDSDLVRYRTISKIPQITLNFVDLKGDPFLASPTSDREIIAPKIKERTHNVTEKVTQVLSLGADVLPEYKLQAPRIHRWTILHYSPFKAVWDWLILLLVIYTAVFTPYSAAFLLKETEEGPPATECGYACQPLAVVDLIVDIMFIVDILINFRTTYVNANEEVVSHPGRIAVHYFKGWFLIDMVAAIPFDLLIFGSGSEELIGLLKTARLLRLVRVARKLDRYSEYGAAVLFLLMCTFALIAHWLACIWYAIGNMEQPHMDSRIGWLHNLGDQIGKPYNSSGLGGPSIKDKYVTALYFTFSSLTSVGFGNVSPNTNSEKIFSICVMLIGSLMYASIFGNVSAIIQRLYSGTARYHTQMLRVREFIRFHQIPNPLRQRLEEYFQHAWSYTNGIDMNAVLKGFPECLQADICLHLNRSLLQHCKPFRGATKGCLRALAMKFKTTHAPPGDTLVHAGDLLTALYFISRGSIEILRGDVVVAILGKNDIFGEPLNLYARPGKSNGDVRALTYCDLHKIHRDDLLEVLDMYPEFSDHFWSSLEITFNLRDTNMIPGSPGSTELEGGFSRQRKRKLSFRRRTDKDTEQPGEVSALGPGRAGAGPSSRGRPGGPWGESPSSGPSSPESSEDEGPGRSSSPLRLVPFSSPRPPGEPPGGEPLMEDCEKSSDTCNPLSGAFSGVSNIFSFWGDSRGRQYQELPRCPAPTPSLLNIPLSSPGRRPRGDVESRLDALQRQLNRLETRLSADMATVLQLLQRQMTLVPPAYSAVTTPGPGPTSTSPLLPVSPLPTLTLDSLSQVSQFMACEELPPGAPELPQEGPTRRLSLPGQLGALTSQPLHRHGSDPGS
On to `Cc1ccc(OCCCC(=O)Nc2cc(Cl)ccc2-n2cncn2)cc1`, for which the “hERG current change (%, negative = inhibition) at 10uM” value is -22.4%.

As for `Cc1cccc(N2CCN(C(=O)Cn3cccc3)CC2)c1C`, the “hERG current change (%, negative = inhibition) at 10uM” value was 2.77%.

As for `O=C1CC2(CCN(C(=O)c3c(F)cccc3Cl)CC2)Oc2ccccc21`, the “hERG current change (%, negative = inhibition) at 10uM” value amounted to -41.2%.

With `Cc1nc(N2CCN(c3ccccn3)CC2)c2c(C)c(C(=O)Nc3ccc(F)c(Cl)c3)sc2n1`, the “hERG current change (%, negative = inhibition) at 10uM” value was found to be 14.2%.

For `COc1ccc(/C=c2\sc3nc(-c4ccccc4OC)nn3c2=O)c(OC)c1`, the “hERG current change (%, negative = inhibition) at 10uM” value is reported as 9.67%.

`Cc1cc(C(=O)OCC(=O)c2cccs2)c2ccccc2n1`: the “hERG current change (%, negative = inhibition) at 10uM” value was 24.1%.

For `CCOc1ccccc1C(=O)NCc1ccc2c(c1)OCO2`, the “hERG current change (%, negative = inhibition) at 10uM” value is recorded as -12.1%.

As to `O=S(=O)(/C=C/c1ccccc1)N1CCN(c2ccccc2)CC1`, the “hERG current change (%, negative = inhibition) at 10uM” value worked out at -2.08%.

As to `Cc1ccc(S(=O)(=O)N2CCCC(C(=O)N3CCN(c4ccccc4)CC3)C2)cc1` (centres unmarked), the “hERG current change (%, negative = inhibition) at 10uM” value stood at -46.5%.

`COc1cccc2c3c(c(C)nc12)CCN3c1ccccc1`: the “hERG current change (%, negative = inhibition) at 10uM” value is reported as -54.6%.

Take `COc1ccc(NC(=O)CSc2nnc(NC(=O)C3CCC3)s2)c(OC)c1`: the “hERG current change (%, negative = inhibition) at 10uM” value came to 12.6%.

In the case of `CSc1ccccc1C(=O)N1CCCC(CNC(=O)c2ccc(F)cc2)C1` (centres unmarked), the “hERG current change (%, negative = inhibition) at 10uM” value is given as 15.3%.

Take `CCOC(=O)c1cnc2ccc(OCC)cc2c1NCc1ccccc1OC`: the “hERG current change (%, negative = inhibition) at 10uM” value is 4.45%.

On to `CC(=O)N1N=C(c2cccc([N+](=O)[O-])c2)OC1c1ccc(Cl)cc1Cl` (centres unmarked), for which the “hERG current change (%, negative = inhibition) at 10uM” value is on record as 8.14%.

As to `CC1=C(C(=O)OCC2CCCO2)C(c2ccccc2Cl)NC(=O)N1` (centres unmarked), the “hERG current change (%, negative = inhibition) at 10uM” value is 14.1%.

Regarding `COc1ccc(OCCN2CCN(C(=O)c3ccc(OC(F)F)c(OC)c3)CC2)cc1`, the “hERG current change (%, negative = inhibition) at 10uM” value is recorded as -72.6%.

Take `CC(C)(Oc1ccc(Cl)cc1)C(=O)NC1CCCCC1`: the “hERG current change (%, negative = inhibition) at 10uM” value is listed as 0.43%.

For `COc1ccc2sc(N(CCN(C)C)C(=O)c3cc(Cl)sc3Cl)nc2c1.Cl`, the “hERG current change (%, negative = inhibition) at 10uM” value came to -0.167%.

For the compound `COc1ccccc1NC(=O)N1CCC(NC(=O)C2CCCCC2)CC1`, the “hERG current change (%, negative = inhibition) at 10uM” value is on record as 5.27%.

For `Cc1ccc(C(=O)N2CCCCC2)cc1S(=O)(=O)N1CCCC1`, the “hERG current change (%, negative = inhibition) at 10uM” value was 5.55%.

Consider `Cn1c(N2CCOCC2)cc(=O)n(C)c1=O`, for which the “hERG current change (%, negative = inhibition) at 10uM” value is listed as -18.2%.

Regarding `O=C(C1=C[C@H](c2ccc3c(c2)OCO3)C[C@H](OCCCCO)O1)N1CCN(Cc2ccccc2)CC1`, the “hERG current change (%, negative = inhibition) at 10uM” value is -62.8%.

Regarding `O=C(CSc1nc2ccccc2n1Cc1ccccc1)N/N=C/c1ccco1`, the “hERG current change (%, negative = inhibition) at 10uM” value was -60.7%.

Consider `CN(C)c1ccc(/C=C(/NC(=O)c2ccccc2)C(=O)NCCCn2ccnc2)cc1`, for which the “hERG current change (%, negative = inhibition) at 10uM” value was 0.277%.

For the compound `COc1cc(OC)c(/C=N/NC(=O)c2ccc(Cn3nc([N+](=O)[O-])cc3C)cc2)c(OC)c1`, the “hERG current change (%, negative = inhibition) at 10uM” value was -37.1%.

Take `Cc1ccc(CNC(=O)CNS(=O)(=O)c2ccc(Br)s2)cc1`: the “hERG current change (%, negative = inhibition) at 10uM” value is -0.279%.

Turning to `O=C(CSc1ccc2nnc(CCNC(=O)c3ccccc3)n2n1)NCc1ccccc1`, the “hERG current change (%, negative = inhibition) at 10uM” value came to -8.24%.

As to `COc1ccc(N2CCN(C(=O)COC(=O)CCOc3ccc(C)cc3)CC2)cc1`, the “hERG current change (%, negative = inhibition) at 10uM” value worked out at 9.09%.

Turning to `CCn1c(/C=C\c2ccccc2C)nc2ccccc2c1=O`, the “hERG current change (%, negative = inhibition) at 10uM” value is given as -19.1%.

In the case of `CCOC(=O)c1cc(C#N)c(N2CCNCC2)nc1C(F)(F)F`, the “hERG current change (%, negative = inhibition) at 10uM” value was -12.3%.

For the compound `CC1(C)Oc2ccc3ccc(=O)oc3c2C(/C=N/O)=C1Cl`, the “hERG current change (%, negative = inhibition) at 10uM” value was 14.7%.

As to `O=S(=O)(c1ccc2c(c1)OCCO2)N1CCC(n2cnc3cc(F)ccc32)CC1`, the “hERG current change (%, negative = inhibition) at 10uM” value was -62.4%.

Consider `Cn1c(O)c(/C=C2\N=c3ccccc3=C2CCNC(=S)NC2CC2)c(=O)n(C)c1=O`, for which the “hERG current change (%, negative = inhibition) at 10uM” value is on record as -44.6%.

For `O=C(NCc1ccccc1)Nc1cccn(Cc2ccccc2Cl)c1=O`, the “hERG current change (%, negative = inhibition) at 10uM” value was 18.8%.

`O=C([O-])/C=C1\CCCc2ccccc2C1O.[Na+]` (centres unmarked): the “hERG current change (%, negative = inhibition) at 10uM” value is reported as 18.4%.

Take `CC(/C=N/Nc1ncc(C)c(=O)[nH]1)=C\c1ccccc1`: the “hERG current change (%, negative = inhibition) at 10uM” value is reported as -53%.

For `COc1ccc(C(C)=O)cc1COC(=O)CNC(=O)c1cc(C)cc(C)c1`, the “hERG current change (%, negative = inhibition) at 10uM” value was determined as -11.7%.

For `Cc1ccccc1-c1noc(N)c1C#N`, the “hERG current change (%, negative = inhibition) at 10uM” value was 0.198%.

As for `CCCCCc1ccc(OCCCC[n+]2ccccc2)c(CCCCC)c1.[Cl-]`, the “hERG current change (%, negative = inhibition) at 10uM” value is on record as -66.4%.

For `O=C(C1CCCCC1)N1CCC(c2nc3ccccc3[nH]2)CC1`, the “hERG current change (%, negative = inhibition) at 10uM” value is listed as -5.51%.

Consider `O=S(=O)(Nc1ccc2c(c1)OCCO2)c1cnc[nH]1`, for which the “hERG current change (%, negative = inhibition) at 10uM” value is 7.8%.

`O=C(O)c1cc(=O)n(Cc2ccccc2)c(=O)[nH]1`: the “hERG current change (%, negative = inhibition) at 10uM” value turned out to be 15%.

`OCCCNc1cc(-c2ccnc(Nc3cccc(Cl)c3)n2)ccn1`: the “hERG current change (%, negative = inhibition) at 10uM” value is recorded as -30.3%.

Regarding `CN1CCN(C(=O)/C(=C/c2ccc(F)cc2)c2ccsc2)CC1.Cl`, the “hERG current change (%, negative = inhibition) at 10uM” value is -70.1%.

Turning to `COc1cc2ccccc2cc1C(=O)OCC(=O)N(C)c1c(N)n(Cc2ccccc2)c(=O)[nH]c1=O`, the “hERG current change (%, negative = inhibition) at 10uM” value was 3.29%.

With `COc1ccc(CN(C)Cc2ccccc2)c(OC)c1OC`, the “hERG current change (%, negative = inhibition) at 10uM” value was -16.9%.

In the case of `Cn1c(=O)c(C(=O)CN2CCN(Cc3ccc4c(c3)OCO4)CC2)c(N)n(Cc2ccccc2)c1=O`, the “hERG current change (%, negative = inhibition) at 10uM” value was -66.8%.

Regarding `CC(C)CCN1C(Nc2ccccc2)=NC[C@@H]1C`, the “hERG current change (%, negative = inhibition) at 10uM” value is given as -9.63%.

Regarding `CC(NCc1ccc(Cl)cc1)C(O)c1ccccc1.Cl` (centres unmarked), the “hERG current change (%, negative = inhibition) at 10uM” value is given as 0.613%.

As to `Cn1c(=O)n(Cc2ccccc2)c(=O)c2c1nc1n2CCN1Cc1ccco1`, the “hERG current change (%, negative = inhibition) at 10uM” value is listed as -36.7%.

As to `CC1CC(C)CN(CCCSc2ccccc2)C1.O=C(O)C(=O)O` (centres unmarked), the “hERG current change (%, negative = inhibition) at 10uM” value was -64.3%.

Take `Cc1cc(N2CCCC2)nc2ccc(NC(=S)NCCCN3CCC(C)CC3)cc12`: the “hERG current change (%, negative = inhibition) at 10uM” value was -29.6%.

For the compound `O=c1c2cccc3c2c(nn1CN1CCOCC1)-c1ccccc1-3`, the “hERG current change (%, negative = inhibition) at 10uM” value is recorded as -11.5%.

Take `Cc1ccc(OCC(O)CNS(=O)(=O)c2ccccc2C(=O)N2CCCCC2)cc1` (centres unmarked): the “hERG current change (%, negative = inhibition) at 10uM” value is -13.9%.

Turning to `Cc1ccc2c(c1)cc(CN(Cc1ccc3c(c1)OCO3)C(=O)c1ccccc1)c1nnnn12`, the “hERG current change (%, negative = inhibition) at 10uM” value is on record as -11.5%.

For `COc1ccccc1NC(=O)CC1CCCC1`, the “hERG current change (%, negative = inhibition) at 10uM” value is 15.4%.

These data come from publication PMC4336329 (PLoS ONE, 2015).
